# Measurements published in the supplement of paper PMC8728848.
# This is one part of a sample in which the strongest signals are shown more often than they occur.
# B1: EfCBM33A (Enterococcus faecalis), Q838S1 (protein)
# chain: MKKSLLTIVLAFSFVLGGAALAPTVSEAHGYVASPGSRAFFGSSAGGNLNTNVGRAQWEPQSIEAPKNTFITGKLASAGVSGFEPLDEQTATRWHKTNITTGPLDITWNLTAQHRTASWDYYITKNGWNPNQPLDIKNFDKIASIDGKQEVPNKVVKQTINIPTDRKGYHVIYAVWGIGDTVNAFYQAIDVNIQ
# Assays:
# Assay in all cases: glycan array binding signal (z-score within array); higher = stronger binding
# Conditions in all cases: glycan notation: IUPAC condensed, linker removed
# [1] = molecular target: Fuc(a1-2)Gal(b1-3)GalNAc(a1-3)[Fuc(a1-2)]Gal(b1-4)GlcNAc
# In short: (§1)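 Glycan array data were curated from 3228 arrays in the Consortium for Functional Glycomics database and kept only where the protein sequence was available. Glycan names were converted to IUPAC-condensed notation, and columns mapping to the same glycan were averaged. The binding signal is a within-array Z-score, averaged across arrays of the same protein sequence at different concentrations or buffers and across linkers. Negative Z-scores can be read as non-binding.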
# [2] = molecular target: Fuc(a1-2)Gal(b1-3)GlcNAc(b1-3)[Gal(b1-4)GlcNAc(b1-6)]Gal(b1-4)Glc
# In short: as §1
# [3] = molecular target: Fuc(a1-2)Gal(b1-3)[Fuc(a1-4)]GlcNAc(b1-2)Man(a1-3)[Fuc(a1-2)Gal(b1-3)[Fuc(a1-4)]GlcNAc(b1-2)Man(a1-3)]Man(b1-4)GlcNAc(b1-4)GlcNAc
# In short: as §1
# Fuc(a1-2)Gal(b1-4)Glc = molecular target: Fuc(a1-2)Gal(b1-4)Glc
# In short: as §1
# [4] = molecular target: Fuc(a1-2)Gal(b1-4)GlcNAc(b1-6)GalNAc
# In short: as §1
# [5] = molecular target: Fuc(a1-2)Gal(b1-4)[Fuc(a1-3)]GlcNAc
# In short: as §1
# [6] = molecular target: Fuc(a1-2)Gal3S(b1-4)GlcNAc
# In short: as §1
# [7] = molecular target: Fuc(a1-2)[GalNAc(a1-3)]Gal(b1-4)GlcNAc(b1-2)Man(a1-3)[Fuc(a1-2)[GalNAc(a1-3)]Gal(b1-4)GlcNAc(b1-2)Man(a1-6)]Man(b1-4)GlcNAc(b1-4)[Fuc(a1-6)]GlcNAc
# In short: as §1
# [8] = molecular target: Fuc(a1-2)[GalNAc(a1-3)]Gal(b1-4)GlcNAc(b1-3)Gal(b1-4)GlcNAc
# In short: as §1
# [9] = molecular target: Fuc(a1-2)[GalNAc(a1-3)]Gal(b1-4)[Fuc(a1-3)]GlcNAc
# In short: as §1
# [10] = molecular target: Fuc(a1-3)[Gal(b1-4)]GlcNAc(b1-3)Gal(b1-4)[Fuc(a1-3)]GlcNAc
# In short: as §1
# [11] = molecular target: Fuc(a1-3)[Gal(b1-4)]GlcNAc6S
# In short: as §1
# [12] = molecular target: Gal(a1-3)Gal(b1-3)GlcNAc(b1-2)Man
# In short: as §1
# [13] = molecular target: Gal(b1-3)GlcNAc(a1-3)Gal(b1-4)GlcNAc
# In short: as §1
# [14] = molecular target: Gal(b1-3)GlcNAc(b1-3)Gal(b1-4)GlcNAc
# In short: as §1
# [15] = molecular target: Gal(b1-4)GlcNAc(b1-3)Gal(b1-3)GlcNAc
# In short: as §1
# [16] = molecular target: Gal(b1-4)GlcNAc(b1-3)Gal(b1-4)GlcNAc(b1-3)Gal(b1-4)GlcNAc(b1-3)Gal(b1-4)GlcNAc(b1-3)Gal(b1-4)GlcNAc(b1-2)Man(a1-3)[Gal(b1-4)GlcNAc(b1-3)Gal(b1-4)GlcNAc(b1-3)Gal(b1-4)GlcNAc(b1-3)Gal(b1-4)GlcNAc(b1-3)Gal(b1-4)GlcNAc(b1-2)Man(a1-6)]Man(b1-4)GlcNAc(b1-4)[Fuc(a1-6)]GlcNAc
# In short: as §1
# [17] = molecular target: Gal(b1-4)GlcNAc(b1-3)Gal(b1-4)[Fuc(a1-3)]GlcNAc(b1-3)Gal(b1-4)[Fuc(a1-3)]GlcNAc
# In short: as §1
# [18] = molecular target: Gal3S(b1-3)[Fuc(a1-4)]GlcNAc
# In short: as §1
# Gal4S(b1-4)GlcNAc = molecular target: Gal4S(b1-4)GlcNAc
# In short: as §1
# Gal6S(b1-4)GlcNAc = molecular target: Gal6S(b1-4)GlcNAc
# In short: as §1
# [19] = molecular target: GalNAc(a1-3)GalNAc(b1-3)Gal(a1-4)Gal(b1-4)GlcNAc
# In short: as §1
# GalNAc(b1-4)GlcNAc = molecular target: GalNAc(b1-4)GlcNAc
# In short: as §1
# [20] = molecular target: GalNAc(b1-4)GlcNAc(b1-2)Man(a1-3)[GalNAc(b1-4)GlcNAc(b1-2)Man(a1-6)]Man(b1-4)GlcNAc(b1-4)GlcNAc
# In short: as §1
# GalNAc3S(b1-4)GlcNAc3S = molecular target: GalNAc3S(b1-4)GlcNAc3S
# In short: as §1
binder,measurement,setting,value
B1,glycan array binding signal (z-score),[1],-0.436
same,glycan array binding signal (z-score),[2],-0.026
same,glycan array binding signal (z-score),[3],0.371
same,glycan array binding signal (z-score),Fuc(a1-2)Gal(b1-4)Glc,0.342
same,glycan array binding signal (z-score),[4],1.05
same,glycan array binding signal (z-score),[5],0.633
same,glycan array binding signal (z-score),[6],0.017
same,glycan array binding signal (z-score),[7],-0.321
same,glycan array binding signal (z-score),[8],0.048
same,glycan array binding signal (z-score),[9],-1.09
same,glycan array binding signal (z-score),[10],0.008
same,glycan array binding signal (z-score),[11],0.882
same,glycan array binding signal (z-score),[12],1.41
same,glycan array binding signal (z-score),[13],0.358
same,glycan array binding signal (z-score),[14],2.06
same,glycan array binding signal (z-score),[15],-0.608
same,glycan array binding signal (z-score),[16],8.45
same,glycan array binding signal (z-score),[17],0.067
same,glycan array binding signal (z-score),[18],2.81
same,glycan array binding signal (z-score),Gal4S(b1-4)GlcNAc,-1.18
same,glycan array binding signal (z-score),Gal6S(b1-4)GlcNAc,0.105
same,glycan array binding signal (z-score),[19],-0.606
same,glycan array binding signal (z-score),GalNAc(b1-4)GlcNAc,1.05
same,glycan array binding signal (z-score),[20],3.54
same,glycan array binding signal (z-score),GalNAc3S(b1-4)GlcNAc3S,0.074
